Reference: PubChem BioAssay (NCI)
This is part of a sample that, as a whole, favours compounds with a hit. Of some 83,000 tested, about 20% had one in any assay.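 48-hour exposure, single concentration, 96-well plates; percent growth endpoint where 0 means no net growth. Active: below 10.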 Values without a mark were called inactive. The source made the active and inactive calls.

System: HL-60(TB) leukemia
Test: NCI-60 one-dose screen, 48 h (100 = growth as untreated, 0 = no growth, -100 = all killed)
Settings: 10 µM unless noted

| SMILES | growth |
| --- | --- |
| CCCCCOC(=O)c1cccc(NC(=O)CN(CC)CC)c1 | 101% |
| COc1ccc(O)c(-c2cc(-c3ccc(Cl)cc3)c(C#N)c(=O)[nH]2)c1 | 65.2% |
| O=C(Nc1cccc(-n2cc(-c3ccncc3)c(-c3ccc(Cl)c(O)c3)n2)c1)c1ccccc1 | 167% |
| COc1c2occc2c(OC)c2c(=O)c(-c3cc(-c4ccc(F)cc4)c(C#N)c(N)n3)c(C)oc12 | 54.7% |
| COc1cccc(CCNc2ncnc3c2ncn3Cc2nnc3c4ccccc4c(Cl)nn23)c1 | 57.5% |
| N#Cc1ccccc1OCC(=O)Nc1nc2c(s1)COc1ccccc1-2 | 107% |
| CC12CCC3C4(C)COC(c5ccco5)OC4CCC3(C)C1CC(C1=CCOC1=O)O2 (stereo not given) | 98.3% |
| O=C(Nc1nc(-c2ccc(Cl)cc2)cs1)c1cc(-c2ccc(Br)cc2)nc2ccc(Cl)cc12 | -24.7% (active) |
| COc1nc2ccc(C)cc2cc1/C=[N+](\[O-])c1ccccc1 | 80.3% |
| Clc1ccc(-c2nc(-c3cccs3)no2)cc1 | 108% |
| COc1cc(-c2nc3sccn3c2-c2ccnc(NCCNS(=O)(=O)c3ccc(F)cc3)n2)ccc1F | -17.4% (active) |
| C=CC(CC(c1ccccc1)(c1ccccc1)c1ccccc1)N(CC)CC (stereo not given) | 71.5% |
| CC1(c2ccccc2)NC(=O)NC1=O (stereo not given) | 104% |
| Cn1c(=O)c2c(nc(NC3=NS(=O)(=O)c4ccccc43)n2Cc2ccccc2)n(C)c1=O | 112% |
| COc1ccc(Cl)cc1NC(=O)c1cc2c([nH]1)-c1nc(NC(=O)C(C)C)sc1CC2 | 90.9% |
| O=C(N/N=C/c1ccc(Cl)cc1)c1cc(-c2cc3ccccc3o2)nn1-c1ccccc1 | 117% |
| O=C1Nc2cc(Cl)ccc2/C1=C\c1c(-c2ccc(F)cc2)nc2ccccn12 | -46% (active) |
| COc1ccc2c(c1)CCc1c-2n[nH]c1-c1[nH]nc2c1CCc1cc(OC)ccc1-2 | 23.4% |
| CCCCOc1nc2ccc(C)cc2cc1/C=C/C(=O)/C=C(O)/C=C/c1cc2cc(C)ccc2nc1OCCCC | 99% |
| CNS(=O)(=O)c1n[nH]nc1-c1cc(C(C)(C)C)c(O)c(C(C)(C)C)c1 | 95% |
| CCOC(=O)CCCS(C)(=O)=O | 117% |
| COc1ccc2c(c1)C(c1cc(OC)c3c(c1)OCO3)C1=C(COC1=O)N2 (stereo not given) | 4.04% (active) |
| COC(=O)[C@@H]1CC[C@]2(C)[C@H](CC[C@@H]3O[C@@]32C)[C@@]1(C)CC(=O)c1ccoc1 | 89.8% |
| CNC(=O)c1cnc(C)nc1-c1cc(C(C)(C)C)c(O)c(C(C)(C)C)c1 | 91.1% |
| O=c1c2ccccc2n(C[C@H]2CO2)c2ccccc12 | -44.5% (active) |
| O=C1CCC(C(=O)NN(c2ccccc2)c2ccccc2)N1 (stereo not given) | -18.8% (active) |
| CN(C)c1cccc2c(S(=O)(=O)N[C@H]3CC[C@H]4[C@@H]5CCc6cc(O)ccc6[C@H]5CC[C@]34C)cccc12 | -26.7% (active) |

| SMILES | growth |
| --- | --- |
| O=C(CCCN1CCC(O)(c2ccc(Br)cc2)CC1)c1ccc(F)cc1 | 72.5% |
| O=S(=O)(NCl)c1ccccc1 | 99.8% |
| c1ccc(Sc2ccccc2)cc1 | 85.8% |
| CCCOC(=O)c1nc(N(CC2CCCCC2)C(=O)NC)sc1/N=C/c1ccccc1 | -9.46% (active) |
| C=C1C(=O)O[C@H]2[C@H]1CC/C(Cn1cc(-c3ccsc3)nn1)=C\CC[C@@]1(C)O[C@@H]21 | -23.5% (active) |
| Cc1ccc(-[n+]2c3cc(N)c(C)cc3nc3cc(C)c(Nc4ccccc4)cc32)cc1 | -20.6% (active) |
| C=C(CNCCc1ccc(O)cc1)[C@@H]1CC[C@]2(COC3CCCCO3)CC[C@]3(C)[C@H](CC[C@@H]4[C@@]5(C)CCC(NCCO)C(C)(C)[C@@H]5CC[C@]43C)[C@@H]12 (stereo not given in full) | -59.5% (active) |
| Nc1cc(C(=O)NC[C@H]2CN(c3ccc(N4CCC(C(=O)O)CC4)cc3)C(=O)O2)ccc1Cl | 97.9% |
| CCCCCCCCCCCCCCCCCCOc1ccccc1CC(=O)OCC[N+]1(C)CCOCC1 | 56.1% |
| O=C1/C=C/[C@@H](O)[C@@H]2C[C@@H](O)C[C@H]2/C=C/CCC[C@H](CCc2cccc3ccccc23)O1 | -44.8% (active) |
| O=C(CCSc1nnc2n(Cc3ccccc3)c(=O)c3c4c(sc3n12)CCCC4)N1CCN(c2ccccc2)CC1 | 106% |
| CN(C)c1ccc2nc3ccc(=N)cc-3sc2c1 | -28.5% (active) |
| COc1ccccc1-c1ccc2c(N)c(C(=O)c3ccc4c(c3)OCO4)sc2n1 | 37% |
| CS(=O)(=O)Cc1cnc(C2OCCO2)s1 | 88.5% |
| Cc1ccc(-c2cc(-c3nnc(SCC(=O)c4ccccc4)o3)c3ccccc3n2)cc1 | 103% |
| O=C(Nc1cc([N+](=O)[O-])c2[nH]c(=O)c3ccccc3c2c1)C(F)(F)F | 94.4% |
| COc1ccc(-c2nc(N/N=C/c3cccc(Br)c3)nc(N3CCOCC3)c2C#N)cc1 | 10.7% |
| CN=C1C=C/C(=N/N=c2/ccn(O)cc2C)C=C1C | 75.6% |
| CC1=C(C(=O)Nc2ccc(F)cc2)C(c2ccc(C)cc2)C2=C(CC(C)(C)CC2=O)N1 (stereo not given) | 114% |
| COc1cc2c(cc1OC)[C@H](C(=O)O)[C@@H](c1ccc(OC(C)C)c(OC)c1)N(C)C2=O | 94.9% |
| O=C(CCCCl)NNc1nccc(Nc2ccc(S(=O)(=O)Nc3ccncc3)cc2)n1 | 127% |
| Cc1ccc2c(n1)C(=O)C(Oc1ccc(Br)cc1)=CC2=O | 41.1% |
| COc1ccc(Cl)cc1NC(=O)c1c(NC(=O)C(F)(F)C(F)(F)F)sc2c1CCCCC2 | 12.4% |
| Cc1nc2sc(C(=O)Nc3cccc4ccccc34)c(N)c2cc1C(=O)/C=C/c1ccccc1 | 4.48% (active) |
| C[n+]1c(/C=C\C=C\N2CCCCC2)sc2ccccc21 | -37.3% (active) |
| O=C(Nc1cccc(-n2cc(-c3ccncc3)c(-c3ccc(Cl)c(O)c3)n2)c1)Nc1cc(C(F)(F)F)cc(C(F)(F)F)c1 | -18.3% (active) |
| COc1ccc(-c2cncnc2N)cc1OC | 95.8% |

| SMILES | growth |
| --- | --- |
| Cc1nn(-c2ccccc2)c2nc(N)c(C3=NCCO3)nc12 | 102% |
| CCCCCCCCCCCCS(=O)CC(C)O (stereo not given) | 99% |
| Cc1nc2cc(Nc3nc(Nc4ccc(F)cc4)nc(-c4cccs4)n3)ccc2n1Cc1ccccc1 | 28.1% |
| CNc1ccc(N)cc1 | 109% |
| CCN(CC)CCN1C(=O)c2cccc3c(/C=C/CN4C(=O)c5cccc6cccc(c56)C4=O)ccc(c23)C1=O | 83.4% |
| Cc1ccccc1C(c1ccccc1)c1ccccc1C | 88.4% |
| CCCCCCCCC/C(=N\NC(=O)c1ccncc1)c1ccc(O)c(O)c1O | 0.166% (active) |
| Cc1cc(N2CCN(CC(=O)Nc3ccc4c(ccn4Cc4ccccc4)c3)CC2)nc(N2CCCCCC2)n1 | 12.1% |
| CCN(CC)CCOc1nc2ccc(OC)cc2c2c1-c1ccc(OC)cc1C2=O | 19.2% |
| CC(C)(O)CC(=O)NCCn1ccc2ncnc(Nc3ccc(Oc4cccc(C(F)(F)F)c4)c(Cl)c3)c21 | 2.51% (active) |
| CC(=O)c1sc(-c2ccccc2)cc1N | 83.6% |
| CC[C@H]1OC(=O)[C@H](C)[C@@H](O[C@H]2C[C@@](C)(OC)[C@@H](O)[C@H](C)O2)[C@H](C)[C@@H](O[C@@H]2O[C@H](C)C[C@H](N(C)C)[C@H]2O)[C@](C)(OC)C/C(C)=C2/O[C@@]1(C)C=C2C | 41.4% |
| COc1cccc(C2CC(=O)Nc3cc4c(cc32)OCO4)c1OC (stereo not given) | 93.7% |
| CCCCCCCCCCCCCCCCCCOc1ccccc1CC(=O)OCC[N+](CC)(CC)CC | -20.7% (active) |
| CC[C@@H]1NC(=O)[C@H]([C@H](O)[C@H](C)C/C=C/c2ccc(CN3C(=O)CCCC3=O)cc2)N(C)C(=O)[C@H](C(C)C)N(C)C(=O)[C@H](CC(C)C)N(C)C(=O)[C@H](CC(C)C)N(C)C(=O)[C@@H](C)NC(=O)[C@H](C)NC(=O)[C@H](CC(C)C)N(C)C(=O)[C@H](C(C)C)NC(=O)[C@H](CC(C)C)N(C)C(=O)CN(C)C1=O | 61.3% |
| O=Cc1ccc(F)cc1 | 103% |
| Nc1ncnc2c1c(-c1cccc(OCc3ccccc3)c1)cn2C1CC(CN2CCC2)C1 (stereo not given) | -51.5% (active) |
| S=C1SCN(Cc2ccccc2)CN1Cc1ccco1 | 32% |
| C[n+]1c(/C=C/c2c(O)ccc3ccccc23)ccc2ccccc21 | 17.9% |
| N#C/C(=C\c1ccc(Br)cc1)n1nnc2cc(Cl)c(Cl)cc21 | -0.568% (active) |
| O=C(CCN1C(=O)c2ccccc2C1=O)Nc1ccc(Cl)cc1 | 105% |
| CC1(C)CC[C@]2(C(=O)O)CC[C@]3(C)[C@H](CC[C@@H]4[C@@]5(C)CCC(=O)C(C)(C)[C@@H]5CC[C@]43C)[C@H]2[C@H]1OC(=O)C(F)(F)F | -23.4% [100 µM] (active) |
| COc1c(-c2c3sc(=O)[nH]c3nc3c2c(=O)[nH]n3C(C)C)cc2c(c1OC)OCO2 | 93.8% |
| Oc1ccc(Cc2ccc(O)c3ncccc23)c2cccnc12 | 5.77% (active) |
| C=C1CC[C@@H]2[C@@](C)(CCC[C@]2(C)C(=O)O)[C@@H]1CC[C@H](CO)CCO | 93.7% |
| COc1ccc(Cn2cc3c(c2-c2cc(OC)c(OC)c(OC)c2)CCc2cnoc2-3)cc1[N+](=O)[O-] | 11% |
